Common to all, as to test: DAPPL (digital affinity profiling via proximity ligation, sequencing); 10 mM Tris-HCl pH 7.5, 50 mM NaCl, 1 mM DTT, 4% glycerol, room temperature, 30 min; GST-TFs on glutathione beads, 16-mer random dsDNA library, 0.1% formaldehyde crosslink after washing; high values mean tight binding
The target in one assay is T1, FLI1 (Homo sapiens, UniProt Q01543 1-452).
T1 sequence: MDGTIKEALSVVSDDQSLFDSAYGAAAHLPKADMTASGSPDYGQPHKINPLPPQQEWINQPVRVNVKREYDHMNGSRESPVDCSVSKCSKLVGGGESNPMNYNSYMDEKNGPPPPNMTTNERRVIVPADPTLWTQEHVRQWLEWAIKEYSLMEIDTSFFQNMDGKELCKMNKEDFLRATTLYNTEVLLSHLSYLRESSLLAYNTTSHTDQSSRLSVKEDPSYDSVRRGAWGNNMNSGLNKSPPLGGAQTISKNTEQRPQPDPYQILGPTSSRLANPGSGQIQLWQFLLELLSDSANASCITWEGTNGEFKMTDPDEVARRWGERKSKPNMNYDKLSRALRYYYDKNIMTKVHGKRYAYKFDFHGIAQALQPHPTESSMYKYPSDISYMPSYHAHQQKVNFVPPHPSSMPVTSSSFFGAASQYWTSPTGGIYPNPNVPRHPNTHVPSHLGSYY
The following applies: protein: recombinant; tags: N-terminal GST; dsDNA, one strand shown. In short, it runs like this: (§1)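 Pools were built from human transcription factors expressed in yeast as GST fusions, captured on glutathione beads and DNA-barcoded, along with a tag-only sample. Incubation with 200 nmole of a 16-mer random double-stranded DNA library lasted 30 min at room temperature in Tris/NaCl/DTT/glycerol buffer, and was followed by washing, 0.1% formaldehyde crosslinking, proximity ligation, PCR amplification and Illumina NextSeq500 sequencing. Binding signal is the quotient of each hexamer's read frequency for a factor and its frequency for the tag-only sample.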

Another assay deals with T2, ELK1 (Homo sapiens, UniProt P19419 1-428).
T2 sequence: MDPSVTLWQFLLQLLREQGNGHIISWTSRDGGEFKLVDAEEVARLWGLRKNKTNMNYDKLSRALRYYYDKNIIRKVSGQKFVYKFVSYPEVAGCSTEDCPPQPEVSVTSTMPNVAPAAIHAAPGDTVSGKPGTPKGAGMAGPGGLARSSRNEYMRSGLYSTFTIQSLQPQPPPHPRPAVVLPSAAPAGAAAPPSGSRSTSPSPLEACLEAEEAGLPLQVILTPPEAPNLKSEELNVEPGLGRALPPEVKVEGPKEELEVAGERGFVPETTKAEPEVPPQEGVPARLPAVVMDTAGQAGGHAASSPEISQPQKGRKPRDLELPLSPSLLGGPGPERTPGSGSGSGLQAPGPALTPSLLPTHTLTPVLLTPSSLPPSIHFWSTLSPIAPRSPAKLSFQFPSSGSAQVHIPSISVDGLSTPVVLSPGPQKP
The following applies: protein: recombinant; tags: N-terminal GST; dsDNA, one strand shown. In short, it runs like this: as §1

The next assay has as its target T3, GABPA (Homo sapiens, UniProt Q06546 1-454).
T3 sequence: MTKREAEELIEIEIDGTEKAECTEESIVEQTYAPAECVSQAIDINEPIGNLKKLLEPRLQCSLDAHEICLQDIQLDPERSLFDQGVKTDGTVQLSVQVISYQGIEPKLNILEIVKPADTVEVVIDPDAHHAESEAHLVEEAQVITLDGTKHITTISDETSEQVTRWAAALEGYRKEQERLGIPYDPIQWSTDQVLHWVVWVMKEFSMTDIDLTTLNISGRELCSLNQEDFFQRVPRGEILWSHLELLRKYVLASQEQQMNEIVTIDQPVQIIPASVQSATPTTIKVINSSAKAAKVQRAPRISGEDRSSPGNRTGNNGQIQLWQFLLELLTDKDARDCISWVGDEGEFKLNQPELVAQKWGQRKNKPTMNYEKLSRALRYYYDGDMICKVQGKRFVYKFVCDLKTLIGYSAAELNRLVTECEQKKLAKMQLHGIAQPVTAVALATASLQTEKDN
The following applies: protein: recombinant; tags: N-terminal GST; dsDNA, one strand shown. Summed up: as §1

In the next assay the target is T4, ERG (Homo sapiens, UniProt P11308 1-479).
T4 sequence: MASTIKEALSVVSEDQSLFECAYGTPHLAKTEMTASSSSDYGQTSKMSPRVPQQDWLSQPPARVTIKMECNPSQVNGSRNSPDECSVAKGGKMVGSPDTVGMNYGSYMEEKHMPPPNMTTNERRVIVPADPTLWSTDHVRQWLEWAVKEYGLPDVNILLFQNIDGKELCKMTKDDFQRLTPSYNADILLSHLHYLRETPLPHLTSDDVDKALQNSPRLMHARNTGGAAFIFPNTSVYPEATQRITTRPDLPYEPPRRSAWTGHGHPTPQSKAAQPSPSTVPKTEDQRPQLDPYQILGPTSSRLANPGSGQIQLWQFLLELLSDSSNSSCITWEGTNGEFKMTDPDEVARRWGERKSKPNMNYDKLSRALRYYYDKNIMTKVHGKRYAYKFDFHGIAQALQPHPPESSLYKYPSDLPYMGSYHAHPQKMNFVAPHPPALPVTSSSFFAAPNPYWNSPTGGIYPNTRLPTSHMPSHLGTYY
The following applies: protein: recombinant; tags: N-terminal GST; dsDNA, one strand shown. In short, it runs like this: as §1

A further assay has as its target ELF1 (Homo sapiens, UniProt P32519 1-619). The conditions noted are these: protein: recombinant; tags: N-terminal GST; dsDNA, one strand shown. In short, it runs like this: as §1
The target in a further assay is T5, EHF (Homo sapiens, UniProt Q9NZC4 1-300).
T5 sequence: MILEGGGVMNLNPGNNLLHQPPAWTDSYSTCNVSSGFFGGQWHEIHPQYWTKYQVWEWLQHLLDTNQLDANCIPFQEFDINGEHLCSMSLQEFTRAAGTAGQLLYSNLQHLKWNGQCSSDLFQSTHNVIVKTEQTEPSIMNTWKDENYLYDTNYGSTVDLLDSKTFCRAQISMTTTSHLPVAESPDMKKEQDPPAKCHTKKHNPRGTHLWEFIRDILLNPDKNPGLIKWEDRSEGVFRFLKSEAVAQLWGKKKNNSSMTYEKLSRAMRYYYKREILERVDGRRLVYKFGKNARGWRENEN
The conditions noted are these: protein: recombinant; tags: N-terminal GST; dsDNA, one strand shown. In short, it runs like this: as §1

Another assay addresses SPI1 (Homo sapiens, UniProt P17947 1-270). The following applies: protein: recombinant; tags: N-terminal GST; dsDNA, one strand shown. Summed up: as §1
For a further assay, the target named is SPIB (Homo sapiens, UniProt Q01892 1-262). The following applies: protein: recombinant; tags: N-terminal GST; dsDNA, one strand shown. Summed up:
as §1

A further assay deals with T6, ELK3 (Homo sapiens, UniProt P41970 1-407).
T6 sequence: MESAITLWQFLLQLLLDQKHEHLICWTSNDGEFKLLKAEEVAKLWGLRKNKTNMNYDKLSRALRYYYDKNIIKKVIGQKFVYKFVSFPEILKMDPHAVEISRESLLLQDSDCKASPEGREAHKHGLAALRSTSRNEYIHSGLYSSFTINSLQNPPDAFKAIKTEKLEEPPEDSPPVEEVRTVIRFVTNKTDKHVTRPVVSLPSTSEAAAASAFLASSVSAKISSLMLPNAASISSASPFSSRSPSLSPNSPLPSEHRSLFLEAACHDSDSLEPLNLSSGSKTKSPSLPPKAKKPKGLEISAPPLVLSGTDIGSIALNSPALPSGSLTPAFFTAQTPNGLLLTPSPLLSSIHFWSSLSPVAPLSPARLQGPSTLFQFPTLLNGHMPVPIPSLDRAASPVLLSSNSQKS
The following applies: protein: recombinant; tags: N-terminal GST; dsDNA, one strand shown. In short, it runs like this: as §1

A further assay has as its target T7, FEV (Homo sapiens, UniProt Q99581 1-238).
T7 sequence: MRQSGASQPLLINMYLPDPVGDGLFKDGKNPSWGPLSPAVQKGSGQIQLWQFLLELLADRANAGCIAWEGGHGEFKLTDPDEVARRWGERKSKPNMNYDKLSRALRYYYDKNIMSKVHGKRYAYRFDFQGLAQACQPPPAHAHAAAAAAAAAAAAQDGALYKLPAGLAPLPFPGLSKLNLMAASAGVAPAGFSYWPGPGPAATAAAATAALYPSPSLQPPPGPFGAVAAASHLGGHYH
The following applies: protein: recombinant; tags: N-terminal GST; dsDNA, one strand shown. In short, it runs like this: as §1

In the next assay the target is ETV5 (Homo sapiens, UniProt P41161 1-510). The conditions noted are these: protein: recombinant; tags: N-terminal GST; dsDNA, one strand shown. Summed up: as §1
A further assay deals with HSF1 (Homo sapiens, UniProt Q00613 1-529). The following applies: protein: recombinant; tags: N-terminal GST; chain copies: 3; dsDNA, one strand shown. Summed up:
as §1

A further assay addresses T8, SPIC (Homo sapiens, UniProt Q8N5J4 1-248).
T8 sequence: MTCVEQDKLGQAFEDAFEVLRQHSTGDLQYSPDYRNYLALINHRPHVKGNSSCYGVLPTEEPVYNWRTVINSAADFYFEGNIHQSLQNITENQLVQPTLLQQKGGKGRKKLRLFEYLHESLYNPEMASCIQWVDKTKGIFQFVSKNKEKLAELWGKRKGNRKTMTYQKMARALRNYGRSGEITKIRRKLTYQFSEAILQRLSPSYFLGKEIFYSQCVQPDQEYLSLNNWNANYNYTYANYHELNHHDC
The following applies: protein: recombinant; tags: N-terminal GST; dsDNA, one strand shown. In short, it runs like this: as §1

For the next assay, the target named is ELF4 (Homo sapiens, UniProt Q99607 1-663). The conditions noted are these: protein: recombinant; tags: N-terminal GST; dsDNA, one strand shown. In short, it runs like this: as §1
The target of a further assay is T9, ELK4 (Homo sapiens, UniProt P28324-2 1-405).
T9 sequence: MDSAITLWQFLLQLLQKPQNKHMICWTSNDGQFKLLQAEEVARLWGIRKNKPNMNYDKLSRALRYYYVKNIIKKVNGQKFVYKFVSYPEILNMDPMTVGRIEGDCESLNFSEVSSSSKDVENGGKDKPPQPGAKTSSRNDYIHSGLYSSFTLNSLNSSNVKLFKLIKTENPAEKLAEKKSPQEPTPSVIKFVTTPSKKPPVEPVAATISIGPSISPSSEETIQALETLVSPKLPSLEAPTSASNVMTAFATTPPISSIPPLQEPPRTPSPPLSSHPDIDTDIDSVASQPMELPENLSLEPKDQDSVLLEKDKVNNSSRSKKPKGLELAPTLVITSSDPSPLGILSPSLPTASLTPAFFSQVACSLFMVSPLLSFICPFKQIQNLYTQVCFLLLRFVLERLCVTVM
The following applies: protein: recombinant; tags: N-terminal GST; dsDNA, one strand shown. Summed up: as §1

A further assay has as its target T10, ETV2 (Homo sapiens, UniProt O00321 1-342).
T10 sequence: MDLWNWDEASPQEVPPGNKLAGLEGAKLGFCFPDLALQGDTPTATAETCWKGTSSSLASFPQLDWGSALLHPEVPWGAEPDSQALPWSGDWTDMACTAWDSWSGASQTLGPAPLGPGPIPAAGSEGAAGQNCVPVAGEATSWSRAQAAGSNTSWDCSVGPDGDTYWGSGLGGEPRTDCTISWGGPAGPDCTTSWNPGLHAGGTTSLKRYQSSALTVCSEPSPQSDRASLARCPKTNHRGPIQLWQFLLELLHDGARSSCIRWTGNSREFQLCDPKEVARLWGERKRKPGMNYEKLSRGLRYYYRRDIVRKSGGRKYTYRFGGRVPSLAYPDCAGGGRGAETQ
The following applies: protein: recombinant; tags: N-terminal GST; dsDNA, one strand shown. Summed up:
as §1

Another assay addresses T11, ELF3 (Homo sapiens, UniProt P78545 1-371).
T11 sequence: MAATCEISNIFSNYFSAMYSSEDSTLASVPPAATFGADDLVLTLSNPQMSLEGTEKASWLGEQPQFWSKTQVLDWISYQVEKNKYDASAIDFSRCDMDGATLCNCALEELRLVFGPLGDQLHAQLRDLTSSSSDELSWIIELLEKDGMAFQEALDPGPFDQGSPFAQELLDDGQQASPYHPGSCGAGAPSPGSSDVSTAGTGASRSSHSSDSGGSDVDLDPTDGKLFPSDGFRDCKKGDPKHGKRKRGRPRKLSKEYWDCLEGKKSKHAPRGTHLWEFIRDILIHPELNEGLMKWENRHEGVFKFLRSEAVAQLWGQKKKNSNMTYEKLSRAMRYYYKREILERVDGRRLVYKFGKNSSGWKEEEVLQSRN
The conditions noted are these: protein: recombinant; tags: N-terminal GST; dsDNA, one strand shown. Summed up:
as §1

A further assay concerns the target CRX (Homo sapiens, UniProt O43186 1-299). The conditions noted are these: protein: recombinant; tags: N-terminal GST; dsDNA, one strand shown. Summed up: as §1
The next assay deals with ETV1 (Homo sapiens, UniProt P50549 1-477). The conditions noted are these: protein: recombinant; tags: N-terminal GST; dsDNA, one strand shown. In short, it runs like this:
as §1

Sequence of ETV1 (P50549 whole entry): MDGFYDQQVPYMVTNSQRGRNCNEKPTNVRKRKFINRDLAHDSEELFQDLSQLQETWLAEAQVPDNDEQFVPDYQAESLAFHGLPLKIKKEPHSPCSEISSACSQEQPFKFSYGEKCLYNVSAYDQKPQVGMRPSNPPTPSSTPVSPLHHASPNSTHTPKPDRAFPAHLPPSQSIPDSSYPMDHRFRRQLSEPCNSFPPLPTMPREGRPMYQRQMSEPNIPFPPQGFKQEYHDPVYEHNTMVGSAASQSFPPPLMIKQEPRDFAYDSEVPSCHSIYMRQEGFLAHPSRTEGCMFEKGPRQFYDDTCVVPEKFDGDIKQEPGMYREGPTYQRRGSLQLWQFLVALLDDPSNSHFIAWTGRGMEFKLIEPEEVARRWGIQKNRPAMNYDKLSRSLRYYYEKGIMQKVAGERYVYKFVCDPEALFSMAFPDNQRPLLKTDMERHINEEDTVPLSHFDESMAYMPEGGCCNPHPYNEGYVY
Sequence of SPIB (Q01892 whole entry): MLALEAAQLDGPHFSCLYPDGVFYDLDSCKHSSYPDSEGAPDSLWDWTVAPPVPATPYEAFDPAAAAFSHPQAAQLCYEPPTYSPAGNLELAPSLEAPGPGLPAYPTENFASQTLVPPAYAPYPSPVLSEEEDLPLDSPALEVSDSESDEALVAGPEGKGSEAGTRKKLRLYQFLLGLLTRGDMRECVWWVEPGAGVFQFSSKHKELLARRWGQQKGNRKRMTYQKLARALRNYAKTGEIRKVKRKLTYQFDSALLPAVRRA
Sequence of ELF4 (Q99607 whole entry): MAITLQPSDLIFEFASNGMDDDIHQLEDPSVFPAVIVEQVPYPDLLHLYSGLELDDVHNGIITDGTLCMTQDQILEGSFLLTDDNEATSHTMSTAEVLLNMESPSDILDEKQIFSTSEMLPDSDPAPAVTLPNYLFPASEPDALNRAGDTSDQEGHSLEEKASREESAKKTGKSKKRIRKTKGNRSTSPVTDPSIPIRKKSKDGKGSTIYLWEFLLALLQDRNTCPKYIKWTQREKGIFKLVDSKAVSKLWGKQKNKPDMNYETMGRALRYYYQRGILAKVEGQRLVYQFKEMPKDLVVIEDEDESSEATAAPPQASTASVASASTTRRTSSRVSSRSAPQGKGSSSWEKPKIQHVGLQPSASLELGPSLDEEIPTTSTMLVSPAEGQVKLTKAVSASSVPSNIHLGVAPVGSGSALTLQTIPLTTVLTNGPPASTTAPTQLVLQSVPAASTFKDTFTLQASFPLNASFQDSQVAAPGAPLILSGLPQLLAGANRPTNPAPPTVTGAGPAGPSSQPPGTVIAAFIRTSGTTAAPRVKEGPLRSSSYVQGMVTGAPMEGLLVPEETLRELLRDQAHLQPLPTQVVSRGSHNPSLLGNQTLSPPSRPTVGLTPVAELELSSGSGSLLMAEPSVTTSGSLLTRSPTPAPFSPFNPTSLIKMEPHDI
Sequence of ELF1 (P32519 whole entry): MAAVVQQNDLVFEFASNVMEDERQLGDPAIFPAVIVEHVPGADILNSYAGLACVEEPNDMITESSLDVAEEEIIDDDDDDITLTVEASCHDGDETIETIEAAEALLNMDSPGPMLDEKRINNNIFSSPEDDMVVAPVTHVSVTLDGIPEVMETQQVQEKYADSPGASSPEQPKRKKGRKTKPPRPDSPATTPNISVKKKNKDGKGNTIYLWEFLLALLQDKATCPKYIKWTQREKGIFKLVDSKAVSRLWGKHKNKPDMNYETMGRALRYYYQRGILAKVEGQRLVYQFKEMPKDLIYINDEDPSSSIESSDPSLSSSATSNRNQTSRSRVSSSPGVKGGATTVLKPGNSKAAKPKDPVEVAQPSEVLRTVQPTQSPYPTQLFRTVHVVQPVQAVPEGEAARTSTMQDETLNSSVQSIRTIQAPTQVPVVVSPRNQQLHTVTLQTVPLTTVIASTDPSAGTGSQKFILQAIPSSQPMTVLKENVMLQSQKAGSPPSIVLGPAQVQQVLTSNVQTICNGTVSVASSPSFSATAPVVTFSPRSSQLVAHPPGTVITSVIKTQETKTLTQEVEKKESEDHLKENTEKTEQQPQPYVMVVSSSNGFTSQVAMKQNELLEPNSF
Sequence of HSF1 (Q00613 whole entry): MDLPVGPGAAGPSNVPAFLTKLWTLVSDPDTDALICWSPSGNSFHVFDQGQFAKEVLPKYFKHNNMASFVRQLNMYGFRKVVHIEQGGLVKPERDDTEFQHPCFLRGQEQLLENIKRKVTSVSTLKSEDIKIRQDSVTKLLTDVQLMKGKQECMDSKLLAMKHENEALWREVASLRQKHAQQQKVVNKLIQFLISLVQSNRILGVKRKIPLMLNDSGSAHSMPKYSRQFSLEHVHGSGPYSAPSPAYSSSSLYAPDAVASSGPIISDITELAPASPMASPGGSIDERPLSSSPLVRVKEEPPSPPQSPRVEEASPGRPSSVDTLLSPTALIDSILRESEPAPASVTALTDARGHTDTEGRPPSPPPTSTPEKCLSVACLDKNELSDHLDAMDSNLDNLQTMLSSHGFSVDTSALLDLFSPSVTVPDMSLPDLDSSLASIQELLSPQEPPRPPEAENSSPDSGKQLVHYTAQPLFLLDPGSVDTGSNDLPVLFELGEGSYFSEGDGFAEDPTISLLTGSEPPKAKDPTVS
Sequence of CRX (O43186 whole entry): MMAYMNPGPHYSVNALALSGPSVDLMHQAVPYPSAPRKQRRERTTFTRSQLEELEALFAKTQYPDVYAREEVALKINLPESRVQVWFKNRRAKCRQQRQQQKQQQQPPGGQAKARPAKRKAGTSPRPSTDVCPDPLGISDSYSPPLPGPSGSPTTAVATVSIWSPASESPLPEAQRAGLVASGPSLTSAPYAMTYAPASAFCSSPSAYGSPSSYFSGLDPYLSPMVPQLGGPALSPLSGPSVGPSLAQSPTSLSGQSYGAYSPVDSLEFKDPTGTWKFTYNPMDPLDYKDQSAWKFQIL
Sequence of ETV5 (P41161 whole entry): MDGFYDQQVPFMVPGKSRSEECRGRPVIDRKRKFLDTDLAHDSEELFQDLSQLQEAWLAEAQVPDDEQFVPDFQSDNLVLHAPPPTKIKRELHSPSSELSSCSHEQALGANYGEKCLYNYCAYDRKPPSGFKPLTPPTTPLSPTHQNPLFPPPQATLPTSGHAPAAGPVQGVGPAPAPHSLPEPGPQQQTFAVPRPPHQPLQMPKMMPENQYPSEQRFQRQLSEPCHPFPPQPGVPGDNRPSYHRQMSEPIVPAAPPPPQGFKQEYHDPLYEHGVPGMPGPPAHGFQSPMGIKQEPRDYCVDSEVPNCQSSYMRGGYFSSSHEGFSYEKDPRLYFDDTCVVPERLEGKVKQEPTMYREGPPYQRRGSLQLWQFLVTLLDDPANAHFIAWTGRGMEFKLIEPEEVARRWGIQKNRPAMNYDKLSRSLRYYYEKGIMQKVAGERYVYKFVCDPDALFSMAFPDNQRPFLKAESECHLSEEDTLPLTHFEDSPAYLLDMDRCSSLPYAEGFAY

Take CTACAA: the binding signal with FLI1 was 1.17 fold enrichment (6-mer frequency, TF over GST control); in the assay with ELK1, 1.13 fold enrichment (6-mer frequency, TF over GST control); in the assay with GABPA, 1.2 fold enrichment (6-mer frequency, TF over GST control); with ERG it was 1.08 fold enrichment (6-mer frequency, TF over GST control); in the assay with ELF1 it was 1.13 fold enrichment (6-mer frequency, TF over GST control); with EHF, 1.14 fold enrichment (6-mer frequency, TF over GST control). In addition, the binding signal with SPI1 was 1.09 fold enrichment (6-mer frequency, TF over GST control); with SPIB, 1.15 fold enrichment (6-mer frequency, TF over GST control); with ELK3, 1.03 fold enrichment (6-mer frequency, TF over GST control); in the assay with FEV it was 1.14 fold enrichment (6-mer frequency, TF over GST control); in the assay with ETV5, 1.21 fold enrichment (6-mer frequency, TF over GST control); in the assay with HSF1 it was 1.16 fold enrichment (6-mer frequency, TF over GST control). Moreover, the binding signal is 1.2 fold enrichment (6-mer frequency, TF over GST control) with SPIC; 1.18 fold enrichment (6-mer frequency, TF over GST control) in the assay with ELF4; 1.21 fold enrichment (6-mer frequency, TF over GST control) with ELK4; 1.18 fold enrichment (6-mer frequency, TF over GST control) with ETV2; 1.03 fold enrichment (6-mer frequency, TF over GST control) with ELF3; 1.04 fold enrichment (6-mer frequency, TF over GST control) with CRX. Further, the binding signal with ETV1 is 1.13 fold enrichment (6-mer frequency, TF over GST control).

The record behind these values is article PMC7862700, “An all-to-all approach to the identification of sequence-specific readers for epigenetic DNA modifications on cytosine”.
